Drawing on PubChem BioAssay (NCI), this text covers growth for 17 molecules.

Common to all, as to assay: NCI-60 one-dose screen, 48 h (100 = growth as untreated, 0 = no growth, -100 = all killed)
Details in all cases: 10 µM unless noted

The subject of test [1] is DU-145 prostate.
Test [2] deals with K-562 leukemia.
The test system of test [3] is MDA-MB-231 breast.
Test [4] has as its system RXF 393 renal.
Test [5] relates to SF-268 CNS.
In test [6] the test system is SF-295 CNS.
Test [7] deals with SF-539 CNS.
Test [8] relates to UACC-257 melanoma.
The subject of test [9] is M14 melanoma.
The test system of test [10] is MALME-3M melanoma.

Molecules are shown by their SMILES. The panel holds about 83,000 compounds, 20% with a hit somewhere; the sample as a whole holds those more often.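 In brief: 96-well plates, 48 h treatment, single concentration, percent growth endpoint.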 Values without a mark were called inactive. Activity calls are given as the source filed them. The calls were made as follows: active = growth percent below 10; inactive = the rest.

For `CCCOCc1cn[nH]n1`, the growth in [1] was 108%; in [2], 104%; in [3], 110%; in test [4] it was 109%; in test [5], 103%; in test [6], 101%. Also, the growth in [7] was 98.8%; in [8], 94%; in test [9] it was 106%.

Take `CC(C)N1CC(=O)N2CSCC2C1=O` (centres undefined): the growth in test [1] was 107%; in [2], 104%; in test [3], 120%; in test [4] it was 104%; in test [5], 106%; in test [6], 105%. Further, the figures for the growth in test [7], in [8] and in test [9] were 97.6%, 108% and 104%, respectively.

Consider `Cc1ccc(C(C)C)c(OCC(=O)O)c1`, for which the growth is 121% in test [1]; 108% in [2]; 107% in test [3]; 114% in test [4]; 97.5% in [5]; 101% in test [6]. Also, the growth in test [7] was 103%; in test [8], 88.3%; in test [9], 108%.

For the molecule `COc1ccc(-c2csc(NC(=O)Nc3nc(-c4ccc(OC)cc4)cs3)n2)cc1`, the growth was 72.8% in test [1]; 67.5% in [2]; 92.9% in test [3]; 98.5% in test [4]; 81.9% in test [5]; 87.9% in [6]. For the same molecule, the values for the growth in test [7], in [8] and in test [9] were 90%, 67.4% and 83.6%, respectively.

For the molecule `CCCCCC/C=C\CCCCCCCCCc1cc(O)cc(OC)c1O`, the growth in [1] was 26%; in test [2] it was 7.81% (active); in test [3] it was -43.1% (active); in test [4] it was 22.7%; in [5], 9.15% (active); in test [6], 2.68% (active). The growth is -58.3% (active) in test [7], -4.96% (active) in test [8] and 27.3% in test [9].

With `Cc1cc(Cl)cc(Cc2cc(Cl)cc(C)c2O)c1O`, the growth in [1] was 30.5%; in test [10] it was -7.41% (active); in [3], 1.11% (active); in test [4] it was 56.9%; in [5] it was 15%; in [6], 22.6%. Also, the growth was 12.7% in test [7], 8.59% (active) in [8] and 14.2% in test [9].

In the case of `CC(C)(C)[Si](C)(C)OCC1OC(n2cnc3c(N)ncnc32)CC1OS(C)(=O)=O` (centres undefined), the growth was 105% in test [1]; 105% in [2]; 102% in test [3]; 102% in test [4]; 97.9% in test [5]; 110% in test [6]. Moreover, the growth in test [7] was 108%; in test [8] it was 94.7%; in test [9] it was 104%.

In the case of `Nc1ncnc2c1ncn2C1OC(CO)C2OC21` (centres undefined), the growth in test [1] was 113%; in [2], 104%; in test [3], 112%; in test [4] it was 103%; in test [5], 104%; in [6] it was 106%. Moreover, the growth in test [7] is 110%; in test [8] it was 98.6%; in [9], 102%.

As to `O=[N+]([O-])c1ccc2[nH]c(=S)n(/C=C(/c3ccc(Cl)cc3Cl)S(=O)(=O)Cc3ccc(Cl)cc3Cl)c2c1`, the growth was 102% in [1]; 102% in [2]; 96.2% in [3]; 109% in test [4]; 97% in test [5]; 97.4% in test [6]. The values for the growth in test [7], in test [8] and in [9] were 99.6%, 86.5% and 93.6%, respectively.

As for `CC(=O)NCNC(C)=O`, the growth is 118% in test [1]; 112% in [2]; 118% in [3]; 108% in test [4]; 110% in test [5]; 91.3% in [7]. Besides, the growth is 95.4% in test [8] and 111% in test [9].

On to `Cc1ccc2nc(N)nnc2c1`, for which the growth was 98.4% in test [1]; 108% in test [2]; 127% in [3]; 98.2% in test [5]; 118% in [6]; 103% in test [7]. In addition, the figures for the growth in test [8] and in test [9] were 127% and 99.2%, respectively.

Regarding `O=C(OCc1ccccc1)n1nnc2ccccc21`, the growth in [1] is 112%; in [2], 107%; in test [3], 96.6%; in test [4] it was 113%; in test [5], 104%; in test [6], 99.2%. Besides, the growth in test [7] is 105%; in test [8] it was 97.2%; in [9], 98.7%.

Turning to `C1=NCCc2ccccc21`, the growth in [1] was 111%; in [2], 107%; in [3], 99%; in test [4], 104%; in test [5] it was 95%; in test [6] it was 100%. In addition, the results for the growth in test [7], in [8] and in test [9] were 96.5%, 94.8% and 94.2%, respectively.

Regarding `Cc1cc(CC(=O)NCCO)n(CCO)c(=O)c1`, the growth in [1] is 110%; in test [10], 115%; in [3] it was 109%; in [4] it was 110%; in [5], 101%; in test [6], 104%. The growth is 107% in test [7], 93% in [8] and 103% in test [9].

As for `O=c1nc(Nc2cccc(Cl)c2)oc2cc(Cl)oc(=O)c12`, the growth is 113% in test [1]; 81.6% in test [2]; 50.9% in test [3]; 42.5% in test [4]; 66.9% in test [5]; 79.8% in test [7]. Also, the growth was 87% in test [8] and 66.2% in test [9].

With `CC1CC2C3CCC4=CC(=O)CCC4(C)C3CCC2(C)C1(O)C(=O)CO` (centres undefined), the growth is 130% in test [1]; 98.4% in test [2]; 108% in test [3]; 122% in test [4]; 121% in [5]; 124% in [6]. Further, the growth in test [7] was 107%; in [8], 114%; in [9], 111%.

Take `COC1OC(C(COC(C)=O)OC(C)=O)C(OC(C)=O)C(OC(C)=O)C1OC(C)=O` (centres undefined): the growth was 115% in [1]; 119% in test [2]; 126% in test [3]; 115% in [4]; 113% in test [5]; 92% in [7]. The growth in test [8] is 110%; in test [9], 106%.
